# Screening results: PubChem, National Center for Advancing Translational Sciences (NCATS)
# Nrf2 inh: Nrf2 qHTS screen for inhibitors; A549 ARE-Fluc reporter, luciferase luminescence, 18-24 h; Potency, µM (top dose mostly 46 µM), for the others: at the top dose activity change, negative = inhibition, hits mostly inhibitors; hit rate 2.1% among 360,000; note: potency is the fitted concentration of half-maximal effect; % is set by controls: 0 for no effect and ±100 for the full control effect; nearly all actives have a fitted effect of over 60% in size
#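 Two sequential reads on A549 ARE_Fluc cells exposed to compound for 18-24 h: a CellTiter-Fluor fluorescence read for viability, then a luciferase luminescence read for Nrf2/ARE activity.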
# A549 viability: Nrf2 qHTS screen for inhibitors: counterscreen for cytotoxicity. Potency, µM (highest dose often 46 µM), without a hit: at the top dose activity change, negative = cytotoxicity, actives largely listed as inhibitors. AID 504648, 2011. A549 ARE-Fluc cells, CellTiter-Fluor viability, 18-24 h. hit rate 0.16% among 390,000; note: potency is the fitted concentration of half-maximal effect; % is set by controls: 0 for no effect and ±100 for the full control effect
#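 Cytotoxicity counterscreen: CellTiter-Fluor fluorescence was measured in A549 ARE_Fluc cells after 18-24 h of compound exposure in a concentration series. The subsequent BugLite luminescent read reports ARE-luciferase activity.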
# TSG101-PTAP inh: qHTS Assay for Iinhibitors of HIV-1 Budding by Blocking the Interaction of PTAP/TSG101; Tumor susceptibility gene 101 protein (Homo sapiens), Q99816; Fluorescence polarization, FITC-PTAP peptide / Tsg101 binding; Potency, µM (series often up to 115 µM), for inactives: at the highest dose activity change, negative = inhibition, usual class: inhibitors; 340,000 tested, under 10 active; AID 493005, 2010; active = well fitted inhibition curve with a large enough effect in the main read-out, with a control signal flat, not every such curve was filed as active; inconclusive = small, poorly fitted or top-dose-only effect, or effect the other way, or a change in a side signal; inactive = no such curve, though single readings can be large or run the other way; note: potency is the fitted concentration of half-maximal effect; % of control where 0% means no effect
# Target sequence (Q99816 whole entry, looked up): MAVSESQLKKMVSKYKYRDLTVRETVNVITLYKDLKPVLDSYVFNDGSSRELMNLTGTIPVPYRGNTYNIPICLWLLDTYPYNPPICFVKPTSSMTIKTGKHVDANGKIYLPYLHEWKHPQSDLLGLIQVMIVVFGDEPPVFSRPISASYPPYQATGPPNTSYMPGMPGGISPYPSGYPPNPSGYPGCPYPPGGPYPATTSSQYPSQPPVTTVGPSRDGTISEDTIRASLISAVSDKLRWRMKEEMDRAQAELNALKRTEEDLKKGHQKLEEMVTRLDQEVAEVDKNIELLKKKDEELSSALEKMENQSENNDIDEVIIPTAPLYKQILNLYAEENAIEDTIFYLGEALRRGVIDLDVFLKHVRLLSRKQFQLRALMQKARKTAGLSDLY
#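 Fluorescence anisotropy tracks displacement of a FITC-tagged PTAP peptide (50 nM) from the Tsg101 binding domain (10 uM), following a 20 min room-temperature incubation at pH 7.5.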
# miR-21 act: qHTS Assay for Modulators of miRNAs and/orActivators of miR-21. Potency, µM (doses to about 38.3 µM), for the others: at the top dose activity change, positive = activation, usual class: activators. 340,000 tested, under 10 active. HeLa miR-21 FLuc reporter, luciferase, 48 h;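 note: % of control where 0% means no effect; miR-21 action dims this reporter so a rising signal means less miR-21 action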
#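 Compounds were titrated across several concentrations (up to approximately 40 uM) and incubated 48 hours with HeLa miR-21-FLuc reporter cells (miR-21 target sequence downstream of FLuc, endogenous miR-21). Readout was firefly luciferase luminescence after lytic detection reagent.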
# Glioma ERSR ind: qHTS for Inducers of the Endoplasmic Reticulum Stress Response (ERSR) in Human Glioma: qHTS; U87-MG GRP78 promoter luciferase reporter, 16 h; Potency, µM, without a hit: at the top dose activation, usual class: activators; hit rate 0.02% among 420,000; AID 602332, 2012; note: potency is the fitted concentration of half-maximal effect; series mostly up to about 76 µM; % of control where 0% means no effect; nearly all actives have a fitted effect of over 35% in size
#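 Stably transfected U87-MG glioma cells carrying a GRP78-based luciferase sensor; 16 h compound incubation. Luminescence end-point read 10 min after Bright-Glo addition at room temperature.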
# Nrf2 activator: qHTS of Nrf2 Activators; Potency, µM (doses to about 46.1 µM), inactives show top-dose activation, usual class: activators; AID 624171, 2012; hit rate 0.31% among 410,000; AREc32 ARE-luciferase reporter (MCF7-derived line), luminescence, 24 h; note: potency is the fitted concentration of half-maximal effect; % of control where 0% means no effect; nearly all actives have a fitted effect of over 65% in size
#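 AREc32 cells carrying an ARE-driven firefly luciferase, 1000 cells/well in OPTI-MEM with 5% FBS, dosed after overnight attachment and incubated 24 hr at 37 deg C. Steady-Glo luminescence read after 30 min at RT.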
# * hit, by the source's call; ? = inconclusive; / = not tested or not shown. Only some compounds are listed: those with a hit (about 2.1% of all), similar ones and a draw of the others. Unless noted, calls come from the whole dose curve; as a rule, active = well fitted curve in the direction sought with a large enough effect; inconclusive = small, poorly fitted or top-dose-only effect, or another doubt; inactive = no such curve, though single readings can be large; an effect the other way counts as inactive or inconclusive.
SMILES,Nrf2 inh,A549 viability,TSG101-PTAP inh,miR-21 act,Glioma ERSR ind,Nrf2 activator
Cc1ccc([N+](=O)[O-])c(C(=O)N/N=C/c2cccs2)c1,9.2µM*,-2.8%,-4.0%,-16.0%,1.4%,0.5%
O=C(CSc1ccncc1)NCC1Cc2cccc(-c3cncnc3)c2O1 (stereo not given),/,/,/,/,-3.2%,/
Cc1ccc(CNC(=O)c2nc(S(=O)(=O)Cc3ccc(C)cc3)ncc2Cl)cc1,11.6µM*,-19.8%,/,12.0%,3.7%,9.6%
O=C(Cc1cccs1)N/N=C/c1ccco1,10.2%,-2.0%,1.2%,-7.2%,-0.2%,3.0%
Cc1cccc(CNC(=O)c2cnn(-c3nccc(-c4ccccc4C(F)(F)F)n3)c2C)n1,/,/,/,/,-4.4%,/
CN(C)S(=O)(=O)c1ccc(C(=O)Nc2nnc(-c3cccs3)o2)cc1,?,-4.3%,-8.1%,18.4%,3.6%,0.7%
COc1ccc(OC)c(NC(=O)c2nc(S(=O)(=O)Cc3ccc(F)cc3)ncc2Cl)c1,?,?,/,11.7µM*,-10.0%,2.8%
O=C(COc1ccccc1C(=O)Nc1ccccc1)Nc1ccccc1F,/,/,/,/,-0.9%,/
O=C(Nc1ccccc1O)c1ccc(Cl)cc1,?,0.0%,-2.9%,-56.1%,?,12.6µM*
CC(C)(C)n1ncc2c(=O)n(Cc3ccc(F)cc3)cnc21,/,/,/,/,2.4%,/
COc1ccc(NC(=O)Nc2ccc3c(c2)C(=O)N([C@H](C)CO)C[C@H](C)[C@@H](CN(C)S(=O)(=O)c2ccc(OC)cc2)O3)cc1,5.2%,-3.6%,-2.7%,/,-0.8%,4.6%
CCOC(=O)C(=Cc1ccc(-c2ccsc2C(=O)OC)o1)C(=O)OCC,-23.8%,-19.7%,-5.6%,1.8%,4.7%,?
Oc1c(C=Nc2ccccc2)sc2ccccc12,?,-4.0%,?,-4.6%,-9.3%,14.1µM*
O=C(c1ccc2c(c1)OCO2)N1CCOc2ccc(CN3CCC(Oc4cccnc4)CC3)cc2C1,/,/,/,/,-7.0%,/
NS(=O)(=O)c1ccc(N2N=C(c3ccc(Br)cc3)CC2c2ccc(F)cc2)cc1 (stereo not given),18.4µM*,?,-0.8%,?,-17.4%,-1.7%
O=C(Nc1ccccc1)C1CCCN(C(=O)c2ccc(Cl)cc2)C1 (stereo not given),?,0.5%,1.7%,8.2%,-1.6%,-0.3%
O=C(Nc1ccc(F)c(F)c1)c1ccc(-n2cncn2)c([N+](=O)[O-])c1,10.3µM*,-14.5%,1.3%,/,-0.6%,2.2%
CN(Cc1ccccc1)c1nc(-c2ccc([N+](=O)[O-])cc2)nc2ccccc12,?,-5.6%,-7.3%,-4.7%,-2.1%,-0.2%
COc1ccc(-c2cn3cc([N+](=O)[O-])ccc3n2)cc1OC,3.66µM*,-0.8%,-7.8%,-45.1%,-1.8%,0.2%
COC(=O)c1ccccc1-c1cc(C)cc2c1OC(CNC(=O)c1cc(C)on1)C2 (stereo not given),/,/,/,/,5.3%,/
COc1cccc(CN2CCC3(CCC(CNC(=O)c4ccco4)O3)CC2)c1OC (stereo not given),/,/,/,/,-1.4%,/
OCCC1CN(Cc2nc(-c3ccc(F)cc3)cs2)CCN1CCc1ccccc1 (stereo not given),?,-13.6%,-8.3%,-1.1%,-2.5%,2.9%
COCCCNC(=O)c1ccc([N+](=O)[O-])cc1,17.5%,-1.3%,-4.8%,2.2%,-2.0%,0.0%
COc1ccc(S(=O)(=O)N(C)C[C@H]2Oc3ccc(NC(=O)Nc4ccc(C(F)(F)F)cc4)cc3C(=O)N([C@H](C)CO)C[C@@H]2C)cc1,23.1µM*,?,-11.4%,/,-1.6%,0.4%
Cc1cccc(CNC(=O)c2cnn(-c3nccc(-c4cccs4)n3)c2C2CC2)n1,/,/,/,/,-5.4%,/
O=C(CS)Nc1ccccc1,/,/,/,/,1.7%,/
